# GPR151 ag: human GPR151 activation. PathHunter beta-arrestin GPR151 cells, luminescence. activation, % at 11.2 µM. 1% of 650,000 active. AID 1508602; in the data active = activation above about 4.9%;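 also: 0% = median of compound wells and 100% = cells with positive control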
# Target sequence (Q8TDV0 whole entry, looked up): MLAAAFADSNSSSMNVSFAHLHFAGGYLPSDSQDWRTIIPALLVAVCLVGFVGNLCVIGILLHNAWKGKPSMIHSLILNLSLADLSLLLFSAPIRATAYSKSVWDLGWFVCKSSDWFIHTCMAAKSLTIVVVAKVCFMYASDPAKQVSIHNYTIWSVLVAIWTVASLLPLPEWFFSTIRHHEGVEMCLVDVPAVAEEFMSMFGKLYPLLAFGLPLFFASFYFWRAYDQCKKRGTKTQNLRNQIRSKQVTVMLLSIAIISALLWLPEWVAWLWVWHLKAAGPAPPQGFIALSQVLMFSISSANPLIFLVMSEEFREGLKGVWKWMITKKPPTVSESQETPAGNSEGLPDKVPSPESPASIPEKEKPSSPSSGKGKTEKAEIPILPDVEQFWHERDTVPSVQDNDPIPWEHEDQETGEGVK
# MITF primary: blocks human microphthalmia-associated transcription factor; inhibition, % at 2.6 µM; O75030; 0.91% of 650,000 active; AlphaScreen MITF homodimerization, bead proximity signal; AID 1259374; in the data active = inhibition above about 50%;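 also: 0% = vehicle wells with protein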
# TEAD-YAP block: TEAD-YAP interaction inhibition; HEK-TIYL cells, TEAD-Gal4/YAP UAS-luciferase luminescence; inhibition, % at 9.12 µM; 1.4% of 640,000 active; AID 1259422; in the data active = inhibition above about 32%;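 also: 0% = median of test compound wells and 100% = reference inhibitor wells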
# FBW7 act: human FBW7 E3 ligase activation, primary screen | AID 1259310 | AlphaScreen FBW7–phospho-cyclin E peptide binding, activator screen | Q969H0 | normalized activity (activation), % at 26.1 µM | 0.13% of 650,000 active; in the data active = normalized activity above about 1.9%;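 also: purified mutant Fbw7 with reduced substrate affinity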
# GPR151 conf act: human GPR151 activation, confirmation screen; shares compounds with GPR151 ag; GPR151 PathHunter beta-arrestin cells, luminescence, 90 min; % of EA-reagent control over plate median; activation, % at 11.2 µM; 6,700 tested, under 10 active; AID 1508609;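 active = mean percent activation across replicates above the confirmation screen cutoff of 4.91%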
# GPR119 counter: counter-screen for GPR151 activators: effect on human GPR119 | activation, % at 11.2 µM | shares compounds with GPR151 ag | 0.3% of 6,700 active | GPR119 PathHunter beta-arrestin cells, luminescence, 90 min; 0 = compound-well median, 100 = enzyme-acceptor control;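 active = mean percent activation in the counterscreen above 29.09%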;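 also: counterscreen on off-target GPR119 to flag nonselective hits from the GPR151 activator screen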
# * = called active by the depositor; nt = not tested or not shown. Most compounds without a hit are left out; they make up all but 3.5% or so of the library.
SMILES,GPR151 ag,MITF primary,TEAD-YAP block,FBW7 act,GPR151 conf act,GPR119 counter
CCOc1ccc(CN(C(=O)c2cccs2)C2CCS(=O)(=O)C2)cc1 (stereo not drawn),6.8*,4.9,-9.4,-0.1,0.1,8.9
CC(=O)N(C1=C(N2CCCCC2)C(=O)c2ccccc2C1=O)C1CCCC1,1.4,17.6,-7.5,-0.2,nt,nt
O=C1C(Cl)=C(Nc2cccc(O)c2)C(=O)N1c1ccccc1Cl,-0.4,16.3,2.9,0.5,nt,nt
CCN1CCN(Cc2nc(N)nc(Nc3ccccc3)n2)CC1,6.1*,5.2,7.7,0.0,0.5,13.2
COC(=O)C1=C(O)/C(=C\c2ccc(F)cc2)N=C1C,8.6*,-5.5,5.8,0.1,0.8,-6.8
Nc1ncc(Br)cc1S(=O)(=O)N1CCN(c2cccc(Cl)c2)CC1,1.1,6.9,0.8,0.1,nt,nt
Fc1ccc(CNc2ncnc3c2c(-c2ccccc2)cn3-c2ccc(Cl)cc2)cc1,-0.3,-30.1,1.2,0.1,nt,nt
COc1cc(SC)ccc1C(=O)Nc1ccc2c(c1)OC(C)(C)O2,5.2*,-10.2,-54.5,-0.1,-0.4,-1.2
COc1ccc(CCNc2nc(Nc3ccncn3)nc3c2ncn3Cc2ccc(C(F)(F)F)cc2)cc1,-1.9,5.2,3.2,0.1,nt,nt
N#CCC(=O)NCCOc1ccccc1,8.6*,10.9,4.5,0.1,0.6,1.2
COc1ccc(C(=O)N(C)c2ccccc2)cc1S(=O)(=O)N1CCCC1,5.2*,4.2,-5.2,-0.3,0.2,0.5
CC(Cl)c1nc2scc(-c3cccs3)c2c(=O)[nH]1 (stereo not drawn),-2.9,12.3,-4.6,0.6,nt,nt
Cc1cccc2cc(CN(Cc3ccccc3Cl)C(=O)c3ccncc3)c3nnnn3c12,-0.5,0.0,10.4,0.0,nt,nt
CCN1CCN(C(=O)CN2C(=O)CCSc3ccccc32)CC1,0.0,-1.6,-2.2,-0.1,nt,nt
COc1cccc(NC(=O)CCC2CCN(C(=O)c3cccnc3SC)CC2)c1,-0.4,3.7,-3.0,0.0,nt,nt
Cc1cnc(Nc2ncccn2)nc1Nc1ccc(N2CCOCC2)cc1,0.1,1.7,1.1,-0.3,nt,nt
Nc1ccc2nc(SCC(=O)c3ccc(Cl)cc3)sc2c1,6.6*,14.4,-3.5,0.1,-0.2,-1.5
CS(=O)(=O)Nc1cccc(-c2cnn3c(N4CCC[C@H]4CO)ccnc23)c1,-0.4,3.0,-29.1,0.0,nt,nt
COc1ccc(NC(=O)CN2C(=O)COc3ccc(C)cc32)cc1OC,6.0*,6.1,5.7,0.4,0.7,10.4
CC(=O)C1=C(C)NC(SCC(=O)c2cc(Cl)ccc2Cl)=C(C#N)C1c1sccc1C (stereo not drawn),-1.2,-5.4,1.6,0.8,nt,nt
CC(=O)C[n+]1cc2ccccc2cc1C,0.2,10.4,6.2,0.2,nt,nt
COC(=O)C1=C(C)N(C)C(=O)/C1=C\c1c(Cl)cccc1Cl,0.4,5.5,-11.3,0.3,nt,nt
O=C(Nc1ccccc1)c1ccccc1OCC(O)Cn1c2ccccc2c2ccccc21 (stereo not drawn),12.5*,-11.7,10.5,0.0,-0.2,4.9
COC(=O)c1ccc2c(c1)C(=O)/C(=C/c1cccc(OC)c1)O2,0.0,0.6,-2.7,-0.1,nt,nt
Cc1nc2cc(C(=O)N3CCc4ccccc43)ccc2n1-c1ccc(OCc2ccccc2)cc1,-0.5,1.1,-5.2,-0.1,nt,nt
SMILES,GPR151 ag,MITF primary,TEAD-YAP block,FBW7 act,GPR151 conf act,GPR119 counter
O=C1Nc2ccccc2NC(=O)C2C3c4ccccc4C(c4ccccc43)C12 (stereo not drawn),1.1,-7.9,16.9,0.0,nt,nt
COc1ccccc1NC(=O)C1=C(C)NC(SCC(=O)c2ccc(F)cc2)=C(C#N)C1c1ccccc1 (stereo not drawn),-0.4,-2.4,8.2,0.0,nt,nt
O=C(O)c1ccc(NC(=O)c2ccccc2NC(=O)c2cccc(Br)c2)cc1,5.5*,-10.2,10.3,-0.3,-0.7,-8.1
CCCCN(C)CCN1C(=O)C2C(C(=O)Nc3ccc(C(C)C)cc3)C3C=CC2(O3)C1C(=O)NC1CCCC(C)C1C (stereo not drawn),-1.6,-16.4,2.5,0.2,nt,nt
O=C(Cn1[nH]c(=O)c2ccccc2c1=O)Nc1cccnc1,18.6*,-14.0,1.0,-0.1,0.7,-4.4
CC1=C(C(=O)OC2CCCCCCC2)C(c2ccccc2[N+](=O)[O-])CC(=O)N1 (stereo not drawn),5.3*,4.5,-1.4,0.0,0.5,13.8
Cc1ccc(CN2CCNC(=O)C2CC(=O)NCc2cc(C(F)(F)F)ccc2F)cc1 (stereo not drawn),6.5*,0.3,-2.5,-0.2,0.2,5.4
CC(=O)NC(=S)Nc1ccc(Nc2ccccc2)cc1,-2.5,18.7,-41.0,0.4,nt,nt
Cc1cc(N/C=C2/CCCCC2=O)ccc1Br,1.9,9.0,-83.7,0.4,nt,nt
O=c1cc(CO)oc(C(Nc2ccccn2)c2cccc(Cl)c2)c1O (stereo not drawn),5.0*,-0.1,-10.0,-0.1,-0.3,11.5
CCC(C)(C)NS(=O)(=O)c1cc(Br)cnc1N,6.0*,2.7,-2.6,0.0,-0.5,9.2
CCn1c2ccccc2c2cc(CN3CCN(C(=O)c4ccc(OC)cc4)CC3)ccc21,1.2,48.5,6.7,-0.3,nt,nt
C#CCNc1cc(-c2ccccc2)nc2ncnn12,7.1*,-1.2,-0.1,0.0,0.1,-2.8
O=c1oc2ccc3ccccc3c2cc1-c1cn2c(n1)sc1cc(Cl)ccc12,0.8,1.3,6.1,-0.1,nt,nt
COc1cccc(CCNC(=O)c2cc(COc3ccc4ncccc4c3)on2)c1,5.9*,-5.2,31.9,-0.1,-1.2,-16.9
COc1ccc(C(C)n2c(C)c3c(C)nnc(C)c3c2C)cc1 (stereo not drawn),11.3*,-9.5,-13.0,0.8,0.2,-0.9
O=C(NCC1COc2ccccc2O1)C(=O)N1CCOCC1 (stereo not drawn),0.1,-9.5,1.6,-0.2,nt,nt
COc1ccc(/C=C(\C#N)c2nc3ccccc3[nH]2)cc1O,4.9*,2.1,-62.1,-0.1,0.0,0.6
O=C(N/N=C/c1ccc(O)c(O)c1O)c1ccc(Cl)cc1Cl,-0.5,36.9,5.0,-0.4,nt,nt
O=C(NCc1cccnc1)C1CCN(c2ccc(NC3CCN(Cc4ccccc4)CC3)nn2)CC1,0.0,-9.4,12.5,-0.1,nt,nt
COc1ccc(C2CC(c3ccccc3)=NN2C(=O)CSc2cccc[n+]2[O-])cc1 (stereo not drawn),5.0*,-0.9,4.6,-0.1,0.3,2.9
O=C1Nc2cc(C(=O)N3CCN(c4cccc(Cl)c4)CC3)ccc2Sc2ccccc21,0.5,-14.8,4.4,0.2,nt,nt
CC1=C(C(=O)Nc2ccc(F)cc2)C(c2ccccc2Br)NC(=O)N1 (stereo not drawn),5.1*,1.3,0.7,-0.2,0.4,-3.2
CCN1CCN(CCCN2C(=O)C3C(C(=O)Nc4ccc(F)c(Cl)c4)C4C=CC3(O4)C2C(=O)NC2CCCC(C)C2C)CC1 (stereo not drawn),-1.0,-12.2,-4.0,0.0,nt,nt

# Assay outcomes deposited in PubChem BioAssay by The Scripps Research Institute Molecular Screening Center.
